Tb PYK inh = qHTS of Trypanosoma Brucei Inhibitors; Potency, µM (titrated, usually from 76.8 µM), without a hit: top-dose activity, negative = inhibition, most hits filed as inhibitors; hit rate 0.12% among 410,000; pyruvate kinase (Trypanosoma brucei), Q57TT1; TbPYK enzyme, Kinase-Glo Plus ATP luminescence, 45 min; also: potency is read from the fitted curve at half-maximal effect; % is scaled to controls: 0 for no effect and ±100 for the full control effect; nearly all actives have a fitted effect of over 50% in size
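ADP (130 uM final) triggers the TbPYK reaction after compound addition; incubation is 45 min at room temperature. Kinase-Glo Plus is then added and luminescence imaged. Normalized data are fitted to concentration-effect curves.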
Cycloheximide cs = Cycloheximide Counterscreen for Small Molecule Inhibitors of Shiga Toxin; cell reporter, cycloheximide protein synthesis inhibition counterscreen; max response, %; hit rate 12% among 300,000; in the data active = max response mostly above about 13%, no sharp cut-off; inactive = mostly below about 14%; also: read at 38.3 µM for the half of the compounds with a filed dose; 0% is about no effect
LmPK inhibitor = qHTS Assay for Inhibitors of Leishmania Mexicana Pyruvate Kinase (LmPK); Q27686; purified LmPK, Kinase-Glo ATP luminescence, 1 h; Potency, µM (titrated, usually from 57.5 µM), for inactives: at the highest dose activity change, negative = inhibition, most hits filed as inhibitors; hit rate 0.37% among 290,000; also: potency is read from the fitted curve at half-maximal effect; % is scaled to controls: 0 for no effect and ±100 for the full control effect
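ATP generated from ADP (0.1 mM) and PEP (0.5 mM) by 0.1 nM LmPK over 1 h at room temperature (pH 7.2 imidazole buffer) was detected by coupled luciferase luminescence. Values were normalized to uninhibited and no-enzyme wells.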
Giardia FBPA inh-1 = qHTS Assay for Inhibitors of Fructose-1,6-bisphosphate Aldolase from Giardia Lamblia. purified Giardia FBPA. Potency, µM (series often up to 59.6 µM), inactives show at the top dose activity, negative = inhibition, most hits filed as inhibitors. hit rate 0.71% among 290,000. AID 2451, 2010; also: potency is read from the fitted curve at half-maximal effect; % is scaled to controls: 0 for no effect and ±100 for the full control effect; nearly all actives have a fitted effect of over 55% in size
Target sequence (A8B2U2 whole entry, looked up): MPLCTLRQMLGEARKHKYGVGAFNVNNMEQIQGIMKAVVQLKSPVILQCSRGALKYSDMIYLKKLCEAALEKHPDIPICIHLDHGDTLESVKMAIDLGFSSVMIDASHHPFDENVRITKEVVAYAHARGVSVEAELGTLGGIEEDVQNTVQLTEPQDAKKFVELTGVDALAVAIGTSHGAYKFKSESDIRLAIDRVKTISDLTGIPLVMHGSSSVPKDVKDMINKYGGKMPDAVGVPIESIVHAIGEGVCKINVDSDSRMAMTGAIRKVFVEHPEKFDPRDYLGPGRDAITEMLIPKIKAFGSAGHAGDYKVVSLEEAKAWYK
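Giardia FBPA (40 nM reagent) was preincubated 10 min at RT with compound (up to 57.5 uM final), then substrate plus GAPDH/TPI/NAD/arsenate coupling system with diaphorase/resazurin was added; resorufin fluorescence (525/598 nm) was read after 20 min.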
RE007 growth inh = qHTS Assay for Inhibitors of the HIV-1 protein Vpr. hit rate 0.21% among 360,000. Potency, µM (titrated, usually from 92.2 µM), for the others: at the highest dose activity change, negative = less growth, hits mostly inhibitors. S. pombe RE007 Vpr strain, BacTiter-Glo ATP luminescence, 24 h; active = well fitted falling curve with a large enough effect; inconclusive = small, poorly fitted or top-dose-only effect; inactive = no such curve, though single readings can be large or run the other way; also: potency is read from the fitted curve at half-maximal effect; % is scaled to controls: 0 for no effect and ±100 for the full control effect; nearly all actives have a fitted effect of over 50% in size
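Fission yeast RE007 carrying one integrated HIV-1 vpr copy, seeded at OD 0.01 in PMG+AL medium with 23 nL pinned compound. Grown 24 h at 30 degrees; viability read by BacTiter-Glo luminescence after 5 min.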
Shiga toxin inh = A qHTS for Small Molecule Inhibitors of Shiga Toxin. Vero cells, Shiga toxin protein synthesis inhibition reporter. inhibition, % at 38.7 µM. hit rate 9.2% among 290,000. AID 2315, 2010; in the data active = inhibition mostly above about 28%, no sharp cut-off; inactive = mostly below about 43%; also: 0% is about no effect
Giardia growth = qHTS Assay for Inhibitors of Fructose-1,6-bisphosphate Aldolase from Giardia Lamblia: Giardia lamblia growth inhibition | shares compounds with Giardia FBPA inh-1 | hit rate 5% among 1,500 | Potency, µM (top dose mostly 57.5 µM), without a hit: top-dose activity change, negative = inhibition, usual class: inhibitors | Giardia lamblia trophozoite growth inhibition;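 also: potency is read from the fitted curve at half-maximal effect; trophozoites exposed to compound for 48 h at 37 °C; % is scaled to controls: 0 for no effect and ±100 for the full control effect; nearly all actives have a fitted effect of over 70% in size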
Mammal cell tox = qHTS Assay for Inhibitors of Fructose-1,6-bisphosphate Aldolase from Giardia Lamblia: Mammalian cellular toxicity. shares compounds with Giardia FBPA inh-1. mammalian cell viability counter-screen, qHTS. Potency, µM (titrated, usually from 57.5 µM), for the others: at the highest dose viability change, negative = toxicity, most hits filed as inhibitors. hit rate 4% among 1,500;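 also: Chinese hamster ovary cells used as mammalian cytotoxicity surrogate; viability measured as cellular ATP by luminescence; potency is read from the fitted curve at half-maximal effect; compound exposure lasted 48 h before reading; % is scaled to controls: 0 for no effect and ±100 for the full control effect; nearly all actives have a fitted effect of over 60% in size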
Giardia FBPA inh-2 = qHTS Assay for Inhibitors of Fructose-1,6-bisphosphate Aldolase from Giardia Lamblia: Primary screen confirmation | shares compounds with Giardia FBPA inh-1 | Potency, µM (top dose mostly 57.5 µM), for inactives: at the top dose activity change, negative = inhibition, usual class: inhibitors | purified Giardia aldolase enzyme activity, qHTS | AID 2787, 2010 | hit rate 5% among 1,500; also: potency is read from the fitted curve at half-maximal effect; % is scaled to controls: 0 for no effect and ±100 for the full control effect; nearly all actives have a fitted effect of over 45% in size
Rabbit FBPA inh = qHTS Assay for Inhibitors of Fructose-1,6-bisphosphate Aldolase from Giardia Lamblia: Rabbit FBPA Selectivity | shares compounds with Giardia FBPA inh-1 | Rabbit muscle FBPA enzyme inhibition, selectivity counter-screen | Potency, µM (series often up to 57.5 µM), inactives show at the top dose activity, negative = inhibition, hits mostly inhibitors | hit rate 4% among 1,500 | AID 2794, 2010; also: potency is read from the fitted curve at half-maximal effect; % is scaled to controls: 0 for no effect and ±100 for the full control effect; nearly all actives have a fitted effect of over 60% in size
Target sequence (P00883 whole entry, looked up): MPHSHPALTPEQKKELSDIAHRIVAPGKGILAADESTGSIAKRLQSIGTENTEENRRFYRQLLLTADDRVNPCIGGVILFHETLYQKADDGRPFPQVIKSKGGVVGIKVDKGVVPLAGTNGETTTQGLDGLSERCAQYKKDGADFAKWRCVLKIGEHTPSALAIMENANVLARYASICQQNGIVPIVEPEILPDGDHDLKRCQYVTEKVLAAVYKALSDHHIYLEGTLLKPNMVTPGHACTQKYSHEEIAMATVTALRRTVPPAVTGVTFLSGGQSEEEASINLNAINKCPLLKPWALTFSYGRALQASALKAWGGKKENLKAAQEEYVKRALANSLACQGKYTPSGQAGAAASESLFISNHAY
GAPDH coupling = qHTS Assay for Inhibitors of Fructose-1,6-bisphosphate Aldolase from Giardia Lamblia: Coupling assay counterscreen confirmation | AID 2795, 2010 | GAPDH coupling enzyme counterscreen, biochemical, qHTS | hit rate 6% among 1,500 | Potency, µM (highest dose often 57.5 µM), without a hit: at the top dose activity change, negative = inhibition, most hits filed as inhibitors | shares compounds with Giardia FBPA inh-1; also: potency is read from the fitted curve at half-maximal effect; % is scaled to controls: 0 for no effect and ±100 for the full control effect; nearly all actives have a fitted effect of over 55% in size
Numbers without * were called inactive; [ ] = remark or other dose. The full list was thinned out, with hits kept by preference. Unless noted, calls follow the shape of the dose curve; as a rule, active = well fitted curve in the direction sought with a large enough effect; inconclusive = small, poorly fitted or top-dose-only effect, or another doubt; inactive = no such curve, though single readings can be large; an effect the other way counts as inactive or inconclusive.

How did COc1ccccc1NC(=O)c1c(C)cc(C)nc1SCC(=O)Nc1ccc(C)cc1 do in these assays?
Tb PYK inh: -2%

Results for COc1cc(Br)cc(C(=O)N2CCc3ccccc32)c1OC ?
Tb PYK inh: -13%; RE007 growth inh: -11%

How did O=C(N/N=C/c1ccccn1)c1cc(C2CC2)[nH]n1 do in these assays?
Tb PYK inh: -2%; Cycloheximide cs: 38*; LmPK inhibitor: -1%; Giardia FBPA inh-1: 18µM*; RE007 growth inh: -7%; Shiga toxin inh: 111*; Giardia growth: inconclusive; Mammal cell tox: -6%; Giardia FBPA inh-2: -3%; Rabbit FBPA inh: -2%; GAPDH coupling: 5%

What do the screens show for `O=C(NC(=S)Nc1ccc(Cl)cn1)c1cc([N+](=O)[O-])ccc1N1CCOCC1`?
Tb PYK inh: 1%; Cycloheximide cs: 2; LmPK inhibitor: -13%; Giardia FBPA inh-1: 14µM*; RE007 growth inh: 23%; Shiga toxin inh: -5; Giardia growth: 15%; Mammal cell tox: 18%; Giardia FBPA inh-2: 3%; Rabbit FBPA inh: -3%; GAPDH coupling: 11%

How did CCOc1cc2[nH]c(=O)n(CCCC(=O)N3CCN(c4ccc(OC)cc4)CC3)c(=O)c2cc1OCC do in these assays?
Tb PYK inh: 2%

How did Cc1nn(-c2ccc(N3CCOCC3)nn2)c(C)c1CCC(=O)NCc1ccccc1F do in these assays?
Tb PYK inh: -3%; Cycloheximide cs: 6; LmPK inhibitor: 6%; Giardia FBPA inh-1: -9%; RE007 growth inh: -9%; Shiga toxin inh: -3

How did COc1ccc(CN2CCN(Cc3ccc(C)cc3)CC2)c(OC)c1 do in these assays?
Tb PYK inh: 1%; Cycloheximide cs: -6; LmPK inhibitor: -3%; Giardia FBPA inh-1: 14µM*; RE007 growth inh: -13%; Shiga toxin inh: 20; Giardia growth: 19%; Mammal cell tox: 1%; Giardia FBPA inh-2: 3%; Rabbit FBPA inh: 1%; GAPDH coupling: -2%

What do the screens show for `Cc1ccc(C(=O)N/N=C\c2ccc([N+](=O)[O-])o2)cn1`?
Tb PYK inh: -3%; Cycloheximide cs: 5; LmPK inhibitor: 3%; Giardia FBPA inh-1: 11µM*; RE007 growth inh: -12%; Shiga toxin inh: 13; Giardia growth: 3.2µM*; Mammal cell tox: -19%; Giardia FBPA inh-2: -7%; Rabbit FBPA inh: -3%; GAPDH coupling: 1%

Results for CCn1c(=O)c(C(=O)CN(C)Cc2cccc(OC)c2OC)c(N)n(Cc2ccccc2)c1=O ?
Tb PYK inh: 17%; Cycloheximide cs: -1; LmPK inhibitor: -1%; Giardia FBPA inh-1: 16µM*; RE007 growth inh: -5%; Shiga toxin inh: 27; Giardia growth: 34%; Mammal cell tox: -7%; Giardia FBPA inh-2: 2%; Rabbit FBPA inh: 4%; GAPDH coupling: -9%

How did Cc1ccc(Cn2c(C(=O)O)c(CNCc3ccccc3Cl)c3ccc(C)cc32)cc1 do in these assays?
Tb PYK inh: -10%

Results for Fc1cccc(-c2n[nH]c(=S)n2-c2ccccc2)c1 ?
Tb PYK inh: inconclusive; Cycloheximide cs: 0; LmPK inhibitor: inconclusive; Giardia FBPA inh-1: 7%; RE007 growth inh: 7%

What do the screens show for `COc1ccccc1Cc1nc2ccccc2nc1SCC(=O)NCc1ccccc1Cl`?
Tb PYK inh: -2%

How did OC(COC(c1ccc(F)cc1)c1ccc(F)cc1)CN1CCCC(C(F)(F)F)C1 (stereo unspecified) do in these assays?
Tb PYK inh: 38%; Cycloheximide cs: 0; LmPK inhibitor: 1%; Giardia FBPA inh-1: 14µM*; RE007 growth inh: -7%; Shiga toxin inh: -4; Giardia growth: inconclusive; Mammal cell tox: -3%; Giardia FBPA inh-2: 2%; Rabbit FBPA inh: 4%; GAPDH coupling: -5%

Results for CC(C)=C(C#N)c1nc2ccccc2s1 ?
Tb PYK inh: 0%; Cycloheximide cs: 17; LmPK inhibitor: 0%; Giardia FBPA inh-1: 12%; RE007 growth inh: -11%; Shiga toxin inh: -2

How did CCCn1c(Nc2cccc(OC)c2)nc2ccccc21 do in these assays?
Tb PYK inh: -15%; Cycloheximide cs: 8; LmPK inhibitor: 1%; Giardia FBPA inh-1: -2%; RE007 growth inh: -19%; Shiga toxin inh: -1

How did O=c1[nH]c(=S)[nH]c(O)c1C(c1ccccn1)c1c(O)[nH]c(=S)[nH]c1=O do in these assays?
Tb PYK inh: -29%; Cycloheximide cs: 3; LmPK inhibitor: 1%; Giardia FBPA inh-1: 16µM*; RE007 growth inh: 0%; Shiga toxin inh: 9; Giardia growth: 2%[10.4 µM]; Mammal cell tox: 13%; Giardia FBPA inh-2: -2%; Rabbit FBPA inh: 11%; GAPDH coupling: -5%

What do the screens show for `CC(=O)c1ccc(-n2c(CCC(=O)O)ccc2-c2ccccc2)cc1`?
Tb PYK inh: -8%; Cycloheximide cs: -6; LmPK inhibitor: -2%; Giardia FBPA inh-1: 14%; RE007 growth inh: -4%; Shiga toxin inh: -3
